# In the supplement of paper PMC12350171:
# Counter-ions that a name gives are not always drawn. Unmarked numbers belong to inactive results.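 The calls were made as follows: active = AUC significantly below DMSO controls by Student t-fit with adjusted P under 0.01; inactive = not significantly reduced.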
# System: Shigella flexneri
# Test: growth AUC normalised to DMSO control (fraction of control); higher = less growth inhibition, active = hit call of the paper
# Conditions: 20 µM
# Summary of the method: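 Pathogens were passaged twice under anaerobic conditions, then inoculated into pre-reduced mGAM plates at a starting OD578 of 0.01, with compound at 20 μM and 1% DMSO, and sealed with breathable membranes. For Haemophilus parainfluenzae, the medium was supplemented with hemin and NAD. OD578 was read every hour for 24 h in three biological replicates. Growth-curve AUC was calculated by the trapezoidal rule up to the exponential-to-stationary transition and normalised to DMSO controls on the same plate.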
row,SMILES,growth AUC normalised to DMSO control
1,O=C(NCC(O)CO)c1c(I)c(C(=O)NCC(O)CO)c(I)c(N(CCO)C(=O)CO)c1I (configuration not stated) [Ioversol],1.03
2,CC(=O)CCCCn1c(=O)c2c(ncn2C)n(C)c1=O [Pentoxifylline],0.979
3,COC(=O)Nc1nc2cc(C(=O)c3ccc(F)cc3)ccc2[nH]1 [Flubendazol],0.994
4,CC(=O)N(CC(O)CO)c1c(I)c(C(=O)NCC(O)CO)c(I)c(C(=O)NCC(O)CO)c1I (configuration not stated) [Iohexol],0.968
5,O=C(Nc1cccc2c(=O)cc(-c3nnn[nH]3)oc12)c1ccc(OCCCCc2ccccc2)cc1 [Pranlukast],0.991
6,Cc1cccc(C)c1NC(=O)C1CCCCN1C (configuration not stated) [Mepivacaine hydrochloride],1.06
7,CCn1cc(C(=O)O)c(=O)c2cnc(N3CCCC3)nc21 [Piromidic acid],1.04
8,C[C@H](CCC(=O)O)[C@H]1CC[C@H]2[C@@H]3CC[C@@H]4C[C@H](O)CC[C@]4(C)[C@H]3CC[C@]12C [Lithocholic acid],1.02
9,CS(=O)(=O)c1ccc([C@@H](O)[C@@H](CO)NC(=O)C(Cl)Cl)cc1 [Thiamphenicol],0.0249 (active)
10,COC(=O)C1=C(C)NC(C)=C(C(=O)OC(C)C)C1c1cccc2nonc12 (configuration not stated) [Isradipine],1.02
11,NS(=O)(=O)c1cc2c(cc1C(F)(F)F)NCNS2(=O)=O [Hydroflumethiazide],1.01
12,CN(C)CCN(Cc1cccs1)c1ccccn1 [Methapyrilene hydrochloride],0.972
